Results filed as inconclusive are left out. A number with no mark means an inactive call. The source made the active and inactive calls. The call rests on the fitted dose curve; in most records, active means well fitted cell-killing curve with a large enough effect in the repeat runs; inconclusive means weak or mixed curves, or effect the other way; inactive means flat fitted curve, though single readings scatter.
On the % scale 0 is the no-effect control and ±100 the full control effect.

The first assay can be described thus: cAMP Responsive Elements (CRE) small molecule antagonists, cell-based qHTS assay: qHTS cell viability counter screen (AID 2060913). Further: nearly all actives have a fitted effect of over 40% in size. Conditions: CRE-bla HEK293T viability, CellTiter-Glo luminescence, 5 h; series mostly up to 92.4 µM; viability change, negative = cytotoxic: at the top concentration. The method in brief:
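Steps: cells plated and held 18 hrs at 37 C/5% CO2; compounds and NKH477 (0.25 uM final) added; 3 hrs incubation; reporter substrate read; CellTiter-Glo added to measure cytotoxicity by luminescence.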
(In general: In qHTS, concentration-response curves come from the screen itself.)
As to `Cc1ccc(N=CN(C)C=Nc2ccc(C)cc2C)c(C)c1`, the Potency result is “inactive”.
As to `CC(=O)C(Cl)C(=O)N(C)C` (stereo not given), the “viability change, negative = cytotoxic” value was 5.03%.
For `CCN(CC)C1CCCCC1`, the “viability change, negative = cytotoxic” value is -3.31%.
On to `CCCC(C)C1(CC)C(=O)N=C(S)NC1=O` (stereo not given), for which the “viability change, negative = cytotoxic” value was -7.31% [at 42.5 µM].
With `OC[C@@H](O)[C@H]1O[C@@H]2O[C@H](C(Cl)(Cl)Cl)O[C@@H]2[C@H]1O`, the Potency entry is “inactive”.
As for `C=CCN1CC[C@]23CCCC[C@H]2[C@H]1Cc1ccc(O)cc13`, the “viability change, negative = cytotoxic” value is 1.11% [at 42.5 µM].
Consider `CC[C@H]1C[C@@H]2C[C@H]3c4[nH]c5ccc(OC)cc5c4CCN(C2)[C@@H]13`, for which the “viability change, negative = cytotoxic” value is -2.75%.
With `O=C(NCc1cccnc1)Nc1ccc([N+](=O)[O-])cc1`, the “viability change, negative = cytotoxic” value is 0.257%.
Turning to `c1ccc(NNc2ccccc2)cc1`, the Potency entry is “inactive”.
Consider `Nc1ccc(Cl)cc1C(=O)c1ccccc1F`, for which the “viability change, negative = cytotoxic” value was -1.39% [at 42.5 µM].
For the compound `Cc1cnc[nH]1`, the “viability change, negative = cytotoxic” value is -0.901%.

Another assay is described as follows: cAMP Responsive Elements (CRE) small molecule agonists, cell-based qHTS assay: qHTS cell viability counter screen (AID 2060914). Further: nearly all actives have a fitted effect of over 50% in size. Conditions: CRE-bla HEK293T viability, CellTiter-Glo luminescence, 5 h; series mostly up to 92.4 µM; activity change, negative = cytotoxicity: at the top concentration. In a few lines: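 Cytotoxicity counter screen multiplexed with the CRE-bla reporter assay in HEK 293T cells: 3 h compound exposure at 37 °C, followed by CellTiter-Glo luminescence measured in the same wells.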
Take `CN[C@@H](C)[C@H](O)c1ccccc1`: the “activity change, negative = cytotoxicity” value was -2.08% [at 42.5 µM].
As to `C=CC(=O)OCCN(C)C`, the “activity change, negative = cytotoxicity” value is -9.83%.
On the same count and under the same terms, to `CCC(C)Nc1c([N+](=O)[O-])cc(C(C)(C)C)cc1[N+](=O)[O-]` (stereo not given) belongs -19.9%.
As for `O=C(O)c1nc(Cl)ccc1Cl`, the Potency result is “inactive”.
For the compound `Clc1cccc2ccccc12`, the “activity change, negative = cytotoxicity” value was -8.78%.
On to `CCC(=O)C(CCN(C)C)(c1ccccc1)c1ccccc1`, for which the “activity change, negative = cytotoxicity” value is -3.86% [at 42.5 µM].
Consider `c1ccc2sc(SNC3CCCCC3)nc2c1`, for which the Potency result is “inactive”.
Turning to `ClC(Cl)=C(c1ccc(Cl)cc1)c1ccc(Cl)cc1`, the “activity change, negative = cytotoxicity” value is -10.6%.
The same measure, in the same setting: then `O=S(=O)(O)C(F)(F)C(F)(F)C(F)(F)C(F)(F)F`, with 5.93%; and `N#CCc1ccc(Cl)cc1`, with 8.64%.
As for `O=C(CCl)Nc1ccccc1`, the “activity change, negative = cytotoxicity” value was 15.7%.
On the same count and under the same terms, to `N#Cc1c2ccccc2cc2ccccc12` belongs 2.71%; to `CC(C)CC#N`, 3.7%.
Consider `CCN(CC)CCO`, for which the Potency entry is “inactive”.
Still for that read-out and setting: to `CCOP(=S)(OCC)Oc1ccc2c(C)c(Cl)c(=O)oc2c1` belongs “inactive”.
`CC(C)CCCCCCCOC(=O)c1ccccc1C(=O)OCCCCCCCC(C)C`: the “activity change, negative = cytotoxicity” value is -12.9%.
As for `C#CCOS(=O)OC1CCCCC1Oc1ccc(C(C)(C)C)cc1` (stereo not given), the Potency entry was “inactive”.
In the case of `CC1N=C(N)OC1c1ccccc1` (stereo not given), the “activity change, negative = cytotoxicity” value was -2.42%.
Take `C#CC(C)(C)NC(=O)c1cc(Cl)cc(Cl)c1`: the Potency entry is “inactive”.
As to `O=C(Cl)C(Cl)Cl`, the “activity change, negative = cytotoxicity” value is -3.88%.
Consider `Cc1cccc([N+](=O)[O-])c1`, for which the Potency entry was “inactive”.
Regarding `O=C(O)CBr`, the “activity change, negative = cytotoxicity” value was -0.721%.
Consider `C[C@]12C=CC3=C4CCC(=O)C=C4CC[C@H]3[C@@H]1CC[C@@H]2O`, for which the Potency result was “inactive”.
Regarding `Nc1ccc(Cc2ccc(N)c(Cl)c2)cc1Cl`, the “activity change, negative = cytotoxicity” value was -1.37%.
As for `CCCCCCCCCCBr`, the “activity change, negative = cytotoxicity” value was 1.11%.
In the case of `CC(C)(C)c1cc(O)ccc1O`, the Potency result was “inactive”.
`C=CC(N)=O`: the Potency result is “inactive”.
On the same count and under the same terms, to `[Cl-].[Cl-].[Cl-].[Fe+3]` belongs “inactive”.
As to `Cc1ccc(N=CN(C)C=Nc2ccc(C)cc2C)c(C)c1`, the Potency entry is “inactive”.
For the compound `CC(=O)C(Cl)C(=O)N(C)C` (stereo not given), the “activity change, negative = cytotoxicity” value is 24.9%.
Turning to `CCN(CC)C1CCCCC1`, the “activity change, negative = cytotoxicity” value was -1.41%.
On the same count and under the same terms, to `CCCC(C)C1(CC)C(=O)N=C(S)NC1=O` (stereo not given) belongs -7.14% [at 42.5 µM].
On to `OC[C@@H](O)[C@H]1O[C@@H]2O[C@H](C(Cl)(Cl)Cl)O[C@@H]2[C@H]1O`, for which the Potency result was “inactive”.
For the compound `C=CCN1CC[C@]23CCCC[C@H]2[C@H]1Cc1ccc(O)cc13`, the “activity change, negative = cytotoxicity” value was -7.52% [at 42.5 µM].
Same read-out and setting: then `CC[C@H]1C[C@@H]2C[C@H]3c4[nH]c5ccc(OC)cc5c4CCN(C2)[C@@H]13`, with 5.36%; and `O=C(NCc1cccnc1)Nc1ccc([N+](=O)[O-])cc1`, with -3.38%.
As for `c1ccc(NNc2ccccc2)cc1`, the Potency result was “inactive”.
As to `Nc1ccc(Cl)cc1C(=O)c1ccccc1F`, the “activity change, negative = cytotoxicity” value was -5.01% [at 42.5 µM].
On the same count and under the same terms, then `Cc1cnc[nH]1`, with 12.4%.

(Values after PubChem BioAssay (Tox21).)
